NFkB transloc inh – blocks IL-1B driven NFkB nuclear translocation in HUVEC cells. HUVEC IL-1B NFkB p65 nuclear translocation imaging. inhibition, % at 2 µM. actives 0.43% (n = 94,000). AID 796;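 active = inhibition above about 30% together with a positive call from visual inspection of the well image, limit read from the data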;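 also: nuclear over cytoplasmic p65 intensity ratio measured by imaging; 0% = IL-1B stimulated DMSO wells and 100% = unstimulated DMSO wells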
ERa coact pot – ER-alpha (human) coactivator binding potentiation; P03372; TR-FRET ERalpha-LBD/SRC-Cy5 coactivator binding, 2 h; 100 = basal binding, no effect; coactivator binding (% of control), % at 25.6 µM; actives 1.3% (n = 86,000); in the data active = activity above about 200%;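 also: binding measured in presence of low estradiol as agonist stimulus; 0% = peptide alone without receptor and 100% = receptor with peptide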
Target sequence (P03372 whole entry, looked up, the tested form may be a part): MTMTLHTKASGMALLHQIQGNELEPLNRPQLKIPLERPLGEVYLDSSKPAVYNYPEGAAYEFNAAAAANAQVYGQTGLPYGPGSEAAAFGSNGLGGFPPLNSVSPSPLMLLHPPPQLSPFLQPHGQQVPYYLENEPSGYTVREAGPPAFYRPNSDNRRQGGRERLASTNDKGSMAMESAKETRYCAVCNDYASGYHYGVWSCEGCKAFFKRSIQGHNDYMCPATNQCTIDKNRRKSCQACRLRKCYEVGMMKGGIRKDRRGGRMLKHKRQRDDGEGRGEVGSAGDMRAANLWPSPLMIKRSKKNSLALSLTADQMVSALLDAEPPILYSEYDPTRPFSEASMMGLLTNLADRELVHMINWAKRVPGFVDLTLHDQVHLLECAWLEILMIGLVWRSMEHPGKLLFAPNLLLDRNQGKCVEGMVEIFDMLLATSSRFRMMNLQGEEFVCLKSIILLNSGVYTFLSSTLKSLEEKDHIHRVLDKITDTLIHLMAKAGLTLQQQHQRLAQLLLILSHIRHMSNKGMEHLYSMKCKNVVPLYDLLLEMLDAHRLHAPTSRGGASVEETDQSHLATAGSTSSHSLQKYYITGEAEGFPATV
ERb coact inh – ER-beta (human) coactivator binding inhibition | TR-FRET ER-beta LBD / SRC1-Cy5 peptide binding; receptor agonist-loaded with 1 µM estradiol | inhibition, % at 25.6 µM | Q92731 | actives 1.3% (n = 86,000);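 active = compounds whose percent inhibition of the receptor-coactivator binding signal exceeds about 50% in the single-dose screen, limit read from the data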;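 also: 0% = receptor plus peptide wells without compound and 100% = peptide-only wells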
ERa coact inh – blocks coactivator binding to human estrogen receptor alpha. P03372. TR-FRET ER-alpha LBD / SRC-1 peptide, estradiol-bound. inhibition, % at 25.6 µM. actives 1.7% (n = 86,000); in the data active = inhibition above about 50%;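 also: 0% = receptor plus peptide control and 100% = peptide only without receptor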
IL1B cytotox – HUVEC cytotoxicity counter-screen, IL-1B stimulated. actives 0.41% (n = 94,000). HUVEC cell count loss, Hoechst imaging. cell count reduction, % at 2 µM;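 active = cell count reduction more than 3 SD above the screen-wide mean, cut at about 70% in these data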;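 also: normalized per plate to untreated control cells as the no-loss baseline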
NFkB transloc pot – enhances IL-1B driven NFkB nuclear translocation; HUVEC IL-1B NFkB p65 nuclear translocation imaging; activation, % at 2 µM; actives 0.3% (n = 94,000); AID 819;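 active = activation above 40%, about the mean plus 3 SD, also judged a hit on visual image review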;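 also: percent activation is computed from the nuclear over cytoplasmic p65 intensity ratio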
Numbers without * were called inactive; . = no result given; [ ] = remark or other dose. Shown are actives, neighbours in structure and some others; about 3.6% of the full set was active somewhere.

SMILES | NFkB transloc inh | ERa coact pot | ERb coact inh | ERa coact inh | IL1B cytotox | NFkB transloc pot
CCOC(=O)c1c(C)c(C(=O)NC2CCCCC2)c(C)n1CC | . | 120 | 10 | 3 | 7 | 154*
CCN(CC)c1ccc(-c2nnc(SCC(=O)Nc3ccccc3C#N)n2-c2ccccc2)cc1 | 3 | 104 | 29 | 52*[fluorescence artefact?] | -1 | -3
Cc1nn(-c2ccc(Cl)cc2)c2sc(C(=O)N3CCN(c4ccccn4)CC3)cc12 | -13 | 452* | 4 | 14 | -30 | 13
Clc1ccc(CSc2nnc(-c3cccnc3)o2)cc1 | 1 | 105 | -8 | -4 | -4 | -1
N=c1c(C(=O)NCc2ccco2)cc2c(=O)n3ccccc3nc2n1Cc1ccccc1 | . | 72 | 35 | 47 | . | .
Cc1ccc(NC(=O)CSc2nnc(-c3ccco3)c(-c3ccco3)n2)cc1 | 3 | 43 | 74*[fluorescence artefact?] | 81*[fluorescence artefact?] | -2 | -3
O=C(CN(C1CCCCC1)S(=O)(=O)c1ccc(Cl)cc1)NCCCO | . | 112 | -1 | 0 | . | .
CC1Cc2ccccc2N1C(=O)CSc1nnc(NC(=O)Cc2cccs2)s1 (stereo unspecified) | -11 | 56 | 47 | 62* | -14 | 11
CCOC(=O)c1cnn(-c2nc(SC)nc3sc4c(c23)CCC4)c1N | -1 | 61 | 60* | 75*[fluorescence artefact?] | -12 | 1
CC(=O)c1c(C)[nH]c(C(=O)COc2ccc(C#N)cc2)c1C | 5 | 42 | 12 | 63* | -8 | -5
CC1=NC(C(F)(F)F)(C(F)(F)F)C(C#N)=C(C)N1 | -6 | 106 | -8 | -8 | -12 | 6
CSc1nc(C)cc(OCCNS(=O)(=O)c2cc(C)ccc2C)n1 | . | 112 | -6 | -2 | . | .
S=c1oc(-c2ccncc2)nn1CCc1ccncc1 | -23 | 178 | 15 | -5 | -46 | 23
COc1ccc(CSc2nnc(Cc3sc(-c4ccccc4)nc3-c3ccccc3)o2)cc1 | . | 438*[fluorescence artefact?] | -18 | -41 | . | .
CCOC(=O)c1ccc(NC(=O)Cn2cc3c(n2)CCC(C)C3)cc1 (stereo unspecified) | -4 | 88 | -6 | 9 | -33 | 4
COc1cc2[nH]c3c(N4CCN(c5ccccn5)CC4)ncnc3c2cc1OC | -26 | 676*[fluorescence artefact?] | 6 | -1 | -26 | 26
O=C(NCc1ccco1)c1cccc(S(=O)(=O)N2CCOCC2)c1 | . | 109 | 2 | -1 | . | .
Cc1ccnc(SCCn2c(N3CC(C)CC(C)C3)nc3c2c(=O)n(C)c(=O)n3C)n1 (stereo unspecified) | . | 103 | -3 | -5 | . | .
CCOc1ccc(Cn2nnc(C(=O)Nc3cc(C)cc(C)c3)c2N)cc1 | -17 | 153 | -2 | 0 | -16 | 17
COCc1nnc(NC(=O)CCCOc2ccccc2)s1 | -5 | 95 | 1 | -5 | 6 | 5
CC(=O)N1CCc2cc(S(=O)(=O)NCCN3CCC(C)CC3)ccc21 | -3 | 106 | 10 | 16 | 15 | 3
Cc1cc(NC(=O)CCC(=O)N(Cc2ccco2)C2(C(=O)NC3CCCCC3)CCN(C)CC2)no1 | 99* | 121 | -3 | -1 | 87* | -99
COc1ccc(-c2nnc(Nc3nc4c(OC)cccc4s3)o2)c(OC)c1 | . | 79 | 14 | 12 | . | .
CC1CCc2cc(F)ccc2N1C(=O)CSc1nnc(-c2cccs2)n1C (stereo unspecified) | -6 | 75 | 12 | 3 | 12 | 6
CCN1CCc2c(sc(NC(=S)NC(=O)c3ccccc3)c2C#N)C1 | 27 | . | . | . | 93* | -27
SMILES | NFkB transloc inh | ERa coact pot | ERb coact inh | ERa coact inh | IL1B cytotox | NFkB transloc pot
Cc1ccc(S(=O)(=O)CCC(=O)OCC(=O)Nc2ncc(Cl)cc2Cl)cc1 | 0 | 108 | 5 | -4 | -62 | 0
CON/C=C(\C=Nc1ccc(Cl)cc1)c1ncc(C(F)(F)F)cc1Cl | -3 | . | . | . | 5 | 3
O=C(COc1ncnc2ccc(Br)cc12)Nc1ccc(N2CCOCC2)cc1 | 4 | 101 | 15 | 7 | 3 | -4
CN(C)S(=O)(=O)c1ccc(C(=O)OCn2nnc3ccccc3c2=O)cc1 | -6 | 108 | 1 | 3 | 5 | 6
C/C(=N\NC(=S)Nc1ccc(F)cc1)C1CC1 | -5 | 81 | -1 | -3 | -1 | 5
O=C(NC1CCSC1=O)c1cccc(C(=O)NC2CCSC2=O)c1 (stereo unspecified) | 4 | 208* | 11 | 23 | 20 | -4
CC1=C(C(N)=O)C(c2ccc(Cl)cc2Cl)n2ncnc2N1 (stereo unspecified) | 96* | 102 | 9 | 21 | 63 | -96
Cc1cccc(-n2cnc(C(=O)N/N=C\c3ccc(Br)cc3)c2)n1 | 6 | 515*[fluorescence artefact?] | 32 | -8 | 17 | -6
CC(=O)N(C(C)=O)c1ccc2nc(C)[nH]c(=O)c2c1 | -3 | 577*[fluorescence artefact?] | -1 | 6 | -53 | 3
O=C(Cc1cccs1)Nc1nnc(COc2ccccc2)s1 | 4 | 76 | 37 | 56* | -8 | -4
COc1cc(NC(=O)c2cccs2)c(C(=O)OCC(=O)NCc2ccccc2)cc1OC | -4 | 269* | 3 | 16 | -48 | 4
OCCN1CCN(C(c2cccs2)c2ccc3cccnc3c2O)CC1 (stereo unspecified) | 10 | 131 | 64*[fluorescence artefact?] | 69*[fluorescence artefact?] | -5 | -9
O=C(Nc1cccc(C(F)(F)F)c1)c1ccc2nc(-c3ccco3)c(-c3ccco3)nc2c1 | -11 | 16 | 81*[fluorescence artefact?] | 84*[fluorescence artefact?] | -9 | 11
CCOC(=O)c1sc(=NC(=O)c2cc(OC)c(OC)c(OC)c2)n(C)c1C | 2 | 208* | 21 | 17 | -4 | -2
Cc1ccc(NC(=O)Cn2cccc2)c(C)c1 | 2 | 98 | -3 | -8 | 7 | -2
Cc1ccc(C2/C(=C(/O)c3ccccc3)C(=O)C(=O)N2CCN2CCOCC2)o1 (stereo unspecified) | -17 | 104 | 2 | -6 | 18 | 17
CCOc1ccc(OCC)c(NC(=O)CSc2nnnn2CC)c1 | 4 | 91 | 1 | -9 | 17 | -4
CC(C)Cn1cnc2c1c(=O)n(CC(=O)Nc1ccc3c(c1)OCO3)c(=O)n2Cc1ccccc1 | 33* | 121 | -4 | 25 | 72* | -33
CCN1CCc2nc(NC(=O)CC(c3ccccc3)c3ccccc3)sc2C1 | 11 | 282*[fluorescence artefact?] | 11 | 38 | -11 | -11
COc1ccc(Cl)cc1NC(=O)CN1CCC(n2nnc3cc(F)ccc32)CC1 | 100* | 131 | 34 | 22 | 92* | -100
C=CCc1cccc2cc(C(=O)OCC(=O)c3ccccc3)c(=O)oc12 | -10 | 120 | -2 | 3 | 86* | 10
O=C(/C=C/c1cccs1)c1ccc(NC(=O)c2cccc(Br)c2)cc1 | 1 | . | . | . | -4 | -1

Assay outcomes deposited in PubChem BioAssay by several laboratories.
